LANA-H2A inh: blocks KSHV LANA binding to histone H2A/H2B | AID 2629 | 320,000 tested, 0.6% active | Q9QR71 | cell-free LANA-H2A/H2B peptide, fluorescence polarization | inhibition, % (no concentration beside the values); in the data active means inhibition mostly above about 10%, no sharp cut-off; inactive means mostly below about 6.7%
EBNA-1 inhibitor: blocks EBNA-1 binding to DNA; EBNA-1 DNA binding, fluorescence polarization; inhibition, % at 14.8 µM; 300,000 tested, 0.34% active; in the data active means inhibition above about 28%
LYPLA2 inh: counter-screen for PME1 inhibitors: inhibitors of human LYPLA2 | O95372 | recombinant LYPLA2, FP-Rh probe fluorescence polarization | inhibition, % at 5.9 µM | 320,000 tested, 0.38% active | AID 2177;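 active means inhibition above the screen-wide mean plus 3 SD, limit set per campaign, cut at about 26% in these data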;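 further: 0% = LYPLA2 with DMSO and 100% = wells lacking LYPLA2 enzyme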
Target sequence (O95372 whole entry, looked up): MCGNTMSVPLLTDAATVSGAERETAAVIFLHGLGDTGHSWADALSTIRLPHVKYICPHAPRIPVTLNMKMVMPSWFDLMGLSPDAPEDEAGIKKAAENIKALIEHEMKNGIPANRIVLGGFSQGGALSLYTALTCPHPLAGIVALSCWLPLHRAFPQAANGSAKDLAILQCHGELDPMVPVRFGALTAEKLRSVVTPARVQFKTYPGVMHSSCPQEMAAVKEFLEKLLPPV
LYPLA1 counter: LYPLA1 (human) inhibition in PME1 counter-screen. AID 2174. 320,000 tested, 0.16% active. O75608. recombinant LYPLA1, FP-Rh probe fluorescence polarization. inhibition, % at 5.9 µM;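 active means inhibition above the mean of all tested compounds plus 3 SD, set per campaign, cut at about 14% in these data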;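 further: inhibitors block serine hydrolase probe labeling of LYPLA1 so polarization falls; 0% = enzyme with DMSO and 100% = wells lacking LYPLA1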
Target sequence (O75608 whole entry, looked up): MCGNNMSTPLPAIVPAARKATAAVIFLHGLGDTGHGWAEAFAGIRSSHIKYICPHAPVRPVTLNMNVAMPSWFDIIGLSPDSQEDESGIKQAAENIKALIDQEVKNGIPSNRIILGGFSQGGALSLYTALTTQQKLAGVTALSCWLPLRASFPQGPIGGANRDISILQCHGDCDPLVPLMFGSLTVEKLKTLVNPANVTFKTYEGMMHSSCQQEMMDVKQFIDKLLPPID
ZTA DNA inh: ZTA (EBV) inhibition in EBNA-1 counter-screen; AID 2234; 320,000 tested, 0.15% active; P03206; ZTA-DNA binding, fluorescence polarization; inhibition, % at 11 µM; in the data active means inhibition above about 33%
LYPLA2 conf: counter-screen for PME1 inhibitors: confirmation of human LYPLA2 inhibitors | shares compounds with LYPLA2 inh | recombinant LYPLA2, FP-Rh probe fluorescence polarization | inhibition, % at 5.9 µM | 1,100 tested, 72% active | AID 2232;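 active means mean inhibition across replicates above the hit cutoff set in the primary screen, cut at about 26% in these data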;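 further: blocked labeling of the enzyme by serine hydrolase FP-Rh probe lowers polarization; 0% = enzyme with DMSO and 100% = wells lacking LYPLA2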
LYPLA2 gel ABPP: blocks human acyl-protein thioesterase 2 in gel ABPP; rhLYPLA2 in mouse brain proteome, gel ABPP FP-Rh; 150 tested, 30% active; shares compounds with LYPLA2 inh; inhibition, % at 20 µM;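 active means inhibition of LYPLA2 enzyme probe labeling above about 50%, limit read from the data; inactive means inhibition below that limit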;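 further: loss of FP-Rh probe labeling of the LYPLA2 gel band measured as band density; 0% = DMSO only control band and 100% = blank gel background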
Numbers without * were called inactive; . = no result given. Rows were chosen to be rich in hits. Some 1.4% of all compounds tested hit in one or more screens of this group.

SMILES	LANA-H2A inh	EBNA-1 inhibitor	LYPLA2 inh	LYPLA1 counter	ZTA DNA inh	LYPLA2 conf	others
COc1cccc(C(C)NC(=O)c2c(F)cccc2Cl)c1 (stereo unspecified)	1	-5	1	7	4	.
Cc1cccc(Nc2nc(-c3ccccc3)c(C(=O)Nc3cccnc3)s2)c1	2	8	-12	-5	11	.
COc1cc(C(=O)Nc2ccc(Nc3ccccc3)cc2)cc(OC)c1OC	-3	15	10	1	6	.
Cc1cc(C)c(S(=O)(=O)/N=C2/C=C(Sc3ncn[nH]3)C(=O)c3ccccc32)cc1C	7	-12	36*	2	32	33*
CC1(C)Oc2ccc(C(=O)Nc3ccccc3)cc2N(CC#N)C1=O	-4	6	-3	-1	-5	.
COc1ccccc1CNC(=O)C(C)n1cccc1C(=O)c1ccccc1 (stereo unspecified)	-1	-14	8	0	-6	.
CC(=O)Oc1cccc(N2C(=O)c3cccc4c([N+](=O)[O-])ccc(c34)C2=O)c1	-7	0	6	2	12	.
CCN=C1SC(C(=O)Nc2cccc(Br)c2)CC(=O)N1CC (stereo unspecified)	3	-2	26*	0	5	26*
COc1ccc(N2CCN(CCCNC(=O)c3cc4sccc4n3C)CC2)cc1	4	-5	33*	4	3	32*
COc1cccc(CCN2CCC(CNS(=O)(=O)c3cc(-c4cc(C)no4)ccc3C)CC2)c1	-1	-10	28*	2	-1	35*
OC(COCc1cccs1)CN1CCN(c2cccc(C(F)(F)F)c2)CC1 (stereo unspecified)	4	-9	34*	3	-6	29*
COc1ccc(S(=O)(=O)N2CCC(C(=O)N[C@H](C(=O)NCc3ccncc3)C(C)C)CC2)cc1	1	-8	8	4	-12	.
O=C(c1ccc(N2CCCC2=O)cc1)N1CCN(c2ccc(Cl)cc2)CC1	-1	-4	53*	0	8	55*	LYPLA2 gel ABPP=40
O=C(Nc1cc(S(=O)(=O)N2CCCCC2)ccc1N1CCOCC1)c1cc(=O)[nH]c2ccccc12	1	-2	32*	-2	11	27*
CN1CC=C2C(C#N)=C(N)C(C#N)(C#N)C(CCc3ccccc3)C2C1 (stereo unspecified)	2	4	-2	-1	-17	.
CCCN(C(=O)CCl)C1=CCCCC1	0	-4	-5	-2	-24	.
COC(=O)c1ccc(CNC(=O)c2cc(COc3cncc(Cl)c3)on2)cc1	1	13	35*	1	9	35*
O=[N+]([O-])c1ccccc1/C=C\C=N\N1CCN(c2ccccc2)CC1	0	-15	40*	10	-9	36*
Cc1cc(=O)oc2cc(Oc3ccc([N+](=O)[O-])cc3[N+](=O)[O-])ccc12	0	-15	37*	6	8	41*
CCCCN(C(=O)CSc1n[nH]c(-c2ccc(C)cc2)n1)c1c(N)n(CCCC)c(=O)[nH]c1=O	-2	0	4	4	-15	.
Cc1ccc(-c2noc(CNS(=O)(=O)c3ccccc3)n2)cc1	-2	2	-4	-4	-1	.
O=[N+]([O-])c1ccc(Oc2cccc3cccnc23)c(Cl)c1	0	-5	28*	-4	-1	16
O=S(=O)(c1ccccc1)N1CCN(c2nnc(-c3ccccc3)c3ccccc23)CC1	0	8	10	2	-3	.
COc1ccc(C2(c3ccc(OC)cc3)NC(=O)N(CC(=O)N3CCOCC3)C2=O)cc1	-6	.	6	4	-7	.
O=C(NCc1nnnn1-c1ccc(F)c(F)c1)C(=O)c1c[nH]c2ccccc12	0	-4	2	3	5	.
SMILES	LANA-H2A inh	EBNA-1 inhibitor	LYPLA2 inh	LYPLA1 counter	ZTA DNA inh	LYPLA2 conf	others
CN(C(=O)CSc1nc2ccccc2c(=O)n1-c1ccccc1Cl)C1CCS(=O)(=O)C1 (stereo unspecified)	-1	.	.	.	.	.
CCOc1ccc(C(=O)Cn2cnc3ccccc3c2=O)cc1	-1	-10	34*	3	-5	23
O=C(Nc1ccc(F)c(Cl)c1)c1cncs1	-16	5	-1	-3	-11	.
COc1ccc(C2NC(=S)NC3=C2CCc2cc(OC)ccc23)cc1 (stereo unspecified)	-4	-8	1	2	-12	.
O=[N+]([O-])c1c(Nc2cccc(O)c2)cc(Cl)c2nonc12	5	-2	47*	0	10	51*
O=C1CCCC(=NNC(=O)c2ccc(CN3c4cccc5cccc(c45)S3(=O)=O)cc2)C1	.	.	.	.	.	.	LYPLA2 gel ABPP=44
O=Cc1cccc(Oc2ccc([N+](=O)[O-])cc2[N+](=O)[O-])c1	3	-16	42*	0	0	27*
O=C(c1ccc(OC2CCN(CCc3ccccc3)CC2)cc1)N1CCCC(CCCO)C1 (stereo unspecified)	2	1	65*	7	1	51*	LYPLA2 gel ABPP=12
CCCCCN1CC(=O)N2Cc3[nH]c4ccccc4c3C[C@H]2C1=O	4	6	56*	-1	5	56*	LYPLA2 gel ABPP=38
O=C(NCc1ccccc1)C(c1ccccn1)N(C(=O)c1csnn1)c1ccccc1F (stereo unspecified)	7	3	-1	-1	-10	.
O=C(NCCN1CCOCC1)C(Sc1ccccc1)c1ccccc1 (stereo unspecified)	3	3	-6	-1	6	.
COc1ccc(C(=O)Nc2ccc(N3CCN(C(=O)c4cccs4)CC3)cc2)cc1Br	1	-14	29*	4	-8	27*
CC(C)N1CCc2c(sc(NC(=O)c3ccc(C(=O)c4ccccc4)cc3)c2C(N)=O)C1	-4	-4	26*	-5	14	31*
O=C1CC(N2CCC(c3nc4ccccc4o3)CC2)C(=O)N1c1ccc(Cl)c(C(F)(F)F)c1 (stereo unspecified)	0	3	27*	-1	-11	33*
COc1ccccc1-c1nnc(C2CCN(S(=O)(=O)c3ccc([N+](=O)[O-])cc3)CC2)o1	5	-9	75*	2	4	72*	LYPLA2 gel ABPP=58*
CO/N=C/c1ccc(N2CCN(C(=O)c3cccc(C(F)(F)F)c3)CC2)c([N+](=O)[O-])c1	-4	-2	88*	5	7	86*
CSCCC(NC(=O)c1ccc(Cl)c([N+](=O)[O-])c1)C(=O)N1CCN(C/C=C/c2ccccc2)CC1 (stereo unspecified)	7	-5	34*	1	14	38*
COc1ccc(N2CCN(c3ccnc4cc(Cl)ccc34)CC2)cc1	2	-3	26*	5	-13	19
CO/N=C/c1ccc(N2CCN(C(=O)c3ccc(Cl)cc3Cl)CC2)c([N+](=O)[O-])c1	2	-4	48*	2	-14	50*
CC(C)C(NC(=O)c1ccccc1NC(=O)c1ccccc1)C(=O)NCCCn1ccnc1 (stereo unspecified)	-8	2	29*	4	2	-1
Cc1ccc(NC(=O)c2nc(C)n(-c3ccc([N+](=O)[O-])cc3)n2)cc1	5	5	10	4	13	.
